# Assay results taken from the supplement of paper PMC8728848.
# This excerpt belongs to a sample that is enriched for the strongest signals.
# Key:
# Assay in all cases: glycan array binding signal (z-score within array); higher = stronger binding
# Conditions in all cases: glycan notation: IUPAC condensed, linker removed
# Fuc(a1-2)Gal = molecular target: Fuc(a1-2)Gal
# How it was run: (§1)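 The binding signal is a Z-score computed within each array. Data were drawn from 3228 arrays in the Consortium for Functional Glycomics database, restricted to those with a known protein sequence. Scores were averaged over arrays of the same protein sequence at different concentrations or buffers, and over linkers, and negative values can be taken as non-binding.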
# Fuc(a1-2)Gal(b1-3)GalNAc = molecular target: Fuc(a1-2)Gal(b1-3)GalNAc
# How it was run: as §1
# [1] = molecular target: Fuc(a1-2)Gal(b1-4)GlcNAc(b1-2)[Fuc(a1-2)Gal(b1-4)GlcNAc(b1-4)]Man(a1-3)[Fuc(a1-2)Gal(b1-4)GlcNAc(b1-2)Man(a1-6)]Man(b1-4)GlcNAc(b1-4)GlcNAc
# How it was run: as §1
# [2] = molecular target: Fuc(a1-2)Gal(b1-4)GlcNAc6S
# How it was run: as §1
# [3] = molecular target: Fuc(a1-2)Gal6S(b1-3)GlcNAc6S
# How it was run: as §1
# [4] = molecular target: Fuc(a1-2)[Gal(a1-3)]Gal(b1-3)GlcNAc(b1-2)Man(a1-3)[Fuc(a1-2)[Gal(a1-3)]Gal(b1-3)GlcNAc(b1-2)Man(a1-6)]Man(b1-4)GlcNAc(b1-4)[Fuc(a1-6)]GlcNAc
# How it was run: as §1
# [5] = molecular target: Fuc(a1-2)[Gal(a1-3)]Gal(b1-3)GlcNAc(b1-3)GalNAc
# How it was run: as §1
# [6] = molecular target: Fuc(a1-2)[Gal(a1-4)]Gal(b1-4)GlcNAc
# How it was run: as §1
# [7] = molecular target: Fuc(a1-2)[GalNAc(a1-3)]Gal(b1-4)[Fuc(a1-3)]GlcNAc(b1-3)GalNAc
# How it was run: as §1
# Fuc(b1-3)GlcNAc = molecular target: Fuc(b1-3)GlcNAc
# How it was run: as §1
# Gal(a1-2)Gal = molecular target: Gal(a1-2)Gal
# How it was run: as §1
# Gal(a1-3)Gal = molecular target: Gal(a1-3)Gal
# How it was run: as §1
# Gal(a1-3)Gal(b1-4)GlcNAc = molecular target: Gal(a1-3)Gal(b1-4)GlcNAc
# How it was run: as §1
# [8] = molecular target: Gal(a1-3)[Gal(a1-4)]Gal(b1-4)GlcNAc
# How it was run: as §1
# [9] = molecular target: Gal(a1-4)Gal(b1-3)GlcNAc(b1-2)Man(a1-3)[Gal(a1-4)Gal(b1-3)GlcNAc(b1-2)Man(a1-6)]Man(b1-4)GlcNAc(b1-4)GlcNAc
# How it was run: as §1
# Gal(b1-2)Gal = molecular target: Gal(b1-2)Gal
# How it was run: as §1
# Gal(b1-3)Gal(b1-4)GlcNAc = molecular target: Gal(b1-3)Gal(b1-4)GlcNAc
# How it was run: as §1
# Gal(b1-3)GalNAc = molecular target: Gal(b1-3)GalNAc
# How it was run: as §1
# [10] = molecular target: Gal(b1-3)GalNAc(a1-3)[Fuc(a1-2)]Gal(b1-4)GlcNAc
# How it was run: as §1
# [11] = molecular target: Gal(b1-3)GalNAc(b1-4)Gal(b1-4)Glc
# How it was run: as §1
# [12] = molecular target: Gal(b1-3)GlcNAc(b1-6)Gal(b1-4)GlcNAc
# How it was run: as §1
# Gal(b1-3)GlcNAc6S = molecular target: Gal(b1-3)GlcNAc6S
# How it was run: as §1
# [13] = molecular target: Gal(b1-3)[GlcNAc(b1-6)]GalNAc
# How it was run: as §1
# [14] = molecular target: Gal(b1-4)GlcNAc(a1-6)Gal(b1-4)GlcNAc
# How it was run: as §1
# [15] = molecular target: Gal(b1-4)GlcNAc(b1-2)Man(a1-3)[Gal(b1-4)GlcNAc(b1-2)Man(a1-6)][GlcNAc(b1-4)]Man(b1-4)GlcNAc(b1-4)[Fuc(a1-6)]GlcNAc
# How it was run: as §1
# [16] = molecular target: Gal(b1-4)GlcNAc(b1-2)Man(a1-3)[Man(a1-6)]Man(b1-4)GlcNAc(b1-4)GlcNAc
# How it was run: as §1
# [17] = molecular target: Gal(b1-4)GlcNAc(b1-3)Gal(b1-3)GlcNAc
# How it was run: as §1
# [18] = molecular target: Gal(b1-4)GlcNAc(b1-3)Gal(b1-4)GlcNAc(b1-3)Gal(b1-4)GlcNAc(b1-3)Gal(b1-4)GlcNAc(b1-2)[Gal(b1-4)GlcNAc(b1-3)Gal(b1-4)GlcNAc(b1-3)Gal(b1-4)GlcNAc(b1-3)Gal(b1-4)GlcNAc(b1-6)]Man(a1-6)[Gal(b1-4)GlcNAc(b1-3)Gal(b1-4)GlcNAc(b1-3)Gal(b1-4)GlcNAc(b1-3)Gal(b1-4)GlcNAc(b1-2)Man(a1-3)]Man(b1-4)GlcNAc(b1-4)[Fuc(a1-6)]GlcNAc
# How it was run: as §1
# Gal6P(b1-4)GlcNAc = molecular target: Gal6P(b1-4)GlcNAc
# How it was run: as §1
# Gal6S(b1-3)GlcNAc = molecular target: Gal6S(b1-3)GlcNAc
# How it was run: as §1
# Gal6S(b1-4)GlcNAc = molecular target: Gal6S(b1-4)GlcNAc
# How it was run: as §1
# [19] = molecular target: GalNAc(a1-3)GalNAc(b1-3)Gal(a1-4)Gal(b1-4)GlcNAc
# How it was run: as §1
# GalNAc(b1-3)Gal = molecular target: GalNAc(b1-3)Gal
# How it was run: as §1
# GalNAc(b1-4)GlcNAc6S = molecular target: GalNAc(b1-4)GlcNAc6S
# How it was run: as §1
# [20] = molecular target: Glc(a1-4)Glc(a1-4)Glc(a1-4)Glc
# How it was run: as §1
# Glc(a1-6)Glc(a1-6)Glc = molecular target: Glc(a1-6)Glc(a1-6)Glc
# How it was run: as §1
# [21] = molecular target: Glc(a1-6)Glc(a1-6)Glc(a1-6)Glc
# How it was run: as §1
# [22] = molecular target: GlcNAc(a1-4)Gal(b1-4)GlcNAc(b1-3)Gal(b1-4)[Fuc(a1-3)]GlcNAc(b1-3)Gal(b1-4)[Fuc(a1-3)]GlcNAc
# How it was run: as §1
# [23] = molecular target: GlcNAc(a1-6)Gal(b1-4)GlcNAc
# How it was run: as §1
# [24] = molecular target: GlcNAc(b1-2)[GlcNAc(b1-6)]Man(a1-6)[GlcNAc(b1-2)Man(a1-3)]Man(b1-4)GlcNAc(b1-4)GlcNAc
# How it was run: as §1
# [25] = molecular target: GlcNAc(b1-2)[GlcNAc(b1-6)]Man(a1-6)[GlcNAc(b1-4)][GlcNAc(b1-2)Man(a1-3)]Man(b1-4)GlcNAc(b1-4)GlcNAc
# How it was run: as §1
# [26] = molecular target: GlcNAc(b1-3)Gal(b1-4)GlcNAc(b1-3)Gal(b1-4)GlcNAc(b1-3)GalNAc
# How it was run: as §1
# GlcNAc(b1-4)GlcNAc = molecular target: GlcNAc(b1-4)GlcNAc
# How it was run: as §1
# [27] = molecular target: GlcNAc(b1-4)GlcNAc(b1-4)GlcNAc(b1-4)GlcNAc(b1-4)GlcNAc
# How it was run: as §1
# [28] = molecular target: GlcNAc(b1-6)Gal(b1-4)GlcNAc
# How it was run: as §1
# [29] = molecular target: GlcNAc6S(b1-3)Gal(b1-4)GlcNAc
# How it was run: as §1
# [30] = molecular target: Man(a1-2)Man(a1-2)Man(a1-6)[Man(a1-3)]Man
# How it was run: as §1
# [31] = molecular target: Man(a1-2)Man(a1-3)[Man(a1-2)Man(a1-6)]Man(a1-6)[Man(a1-2)Man(a1-2)Man(a1-3)]Man
# How it was run: as §1
# [32] = molecular target: Man(a1-3)[Man(a1-6)]Man(a1-6)[Man(a1-2)Man(a1-3)]Man(b1-4)GlcNAc(b1-4)GlcNAc
# How it was run: as §1
# [33] = molecular target: Neu5Ac(a2-3)Gal(b1-4)GlcNAc(b1-2)Man
# How it was run: as §1
# [34] = molecular target: Neu5Ac(a2-3)Gal(b1-4)GlcNAc(b1-3)Gal(b1-4)GlcNAc(b1-2)Man(a1-3)[Neu5Ac(a2-3)Gal(b1-4)GlcNAc(b1-3)Gal(b1-4)GlcNAc(b1-2)Man(a1-6)]Man(b1-4)GlcNAc(b1-4)GlcNAc
# How it was run: as §1
# [35] = molecular target: Neu5Ac(a2-3)Gal(b1-4)GlcNAc(b1-6)[Neu5Ac(a2-3)Gal(b1-3)]GalNAc
# How it was run: as §1
# [36] = molecular target: Neu5Ac(a2-3)Gal(b1-4)GlcNAc6S
# How it was run: as §1
# Neu5Ac(a2-6)Gal = molecular target: Neu5Ac(a2-6)Gal
# How it was run: as §1
# [37] = molecular target: Neu5Ac(a2-6)Gal(b1-4)GlcNAc(b1-2)Man(a1-3)[Neu5Ac(a2-6)Gal(b1-4)GlcNAc(b1-2)Man(a1-6)]Man(b1-4)GlcNAc(b1-4)[Fuc(a1-6)]GlcNAc
# How it was run: as §1
# [38] = molecular target: Neu5Ac(a2-6)Gal(b1-4)GlcNAc(b1-3)Gal(b1-4)GlcNAc(b1-6)[Gal(b1-3)]GalNAc
# How it was run: as §1
# [39] = molecular target: Neu5Ac(a2-6)Gal(b1-4)GlcNAc(b1-6)[Gal(b1-3)]GalNAc
# How it was run: as §1
# [40] = molecular target: Neu5Gc(a2-3)Gal(b1-3)[Fuc(a1-4)]GlcNAc
# How it was run: as §1
binder,measurement,setting,value
VLRB.aGPA.23-GCN4-biotin (Petromyzon marinus) (protein) ACPSQCSCSGTEVNCAGKSLASVPAGIPTTTRVLYLNSNQITKLEPGVFDRLANLRELHLWGNQLVSLPPGVFDNLANLEKLWLNSNQLTSLPAGLFDRLVNLEHLGLCCMKLTELPSGAFDKLTRLKQLGLDQNQLKSIPDGAFARLPSLTHVWLHTNPWDCQCTDILYLSGWVAQHSSIVGEGWPWRHSPDSAKCSGTNTPVRAVTEASTSPSKCP,glycan array binding signal (z-score),Fuc(a1-2)Gal,13.2
same,glycan array binding signal (z-score),Fuc(a1-2)Gal(b1-3)GalNAc,12.6
same,glycan array binding signal (z-score),[1],-0.082
same,glycan array binding signal (z-score),[2],-0.082
same,glycan array binding signal (z-score),[3],-0.055
same,glycan array binding signal (z-score),[4],-0.07
same,glycan array binding signal (z-score),[5],-0.083
same,glycan array binding signal (z-score),[6],-0.066
same,glycan array binding signal (z-score),[7],0.368
same,glycan array binding signal (z-score),Fuc(b1-3)GlcNAc,-0.075
same,glycan array binding signal (z-score),Gal(a1-2)Gal,0.157
same,glycan array binding signal (z-score),Gal(a1-3)Gal,-0.08
same,glycan array binding signal (z-score),Gal(a1-3)Gal(b1-4)GlcNAc,-0.079
same,glycan array binding signal (z-score),[8],-0.069
same,glycan array binding signal (z-score),[9],-0.073
same,glycan array binding signal (z-score),Gal(b1-2)Gal,3.68
same,glycan array binding signal (z-score),Gal(b1-3)Gal(b1-4)GlcNAc,0.046
same,glycan array binding signal (z-score),Gal(b1-3)GalNAc,0.232
same,glycan array binding signal (z-score),[10],-0.083
same,glycan array binding signal (z-score),[11],0.519
same,glycan array binding signal (z-score),[12],-0.077
same,glycan array binding signal (z-score),Gal(b1-3)GlcNAc6S,-0.09
same,glycan array binding signal (z-score),[13],-0.079
same,glycan array binding signal (z-score),[14],-0.077
same,glycan array binding signal (z-score),[15],-0.081
same,glycan array binding signal (z-score),[16],-0.076
same,glycan array binding signal (z-score),[17],-0.071
same,glycan array binding signal (z-score),[18],-0.071
same,glycan array binding signal (z-score),Gal6P(b1-4)GlcNAc,-0.084
same,glycan array binding signal (z-score),Gal6S(b1-3)GlcNAc,0.341
same,glycan array binding signal (z-score),Gal6S(b1-4)GlcNAc,-0.083
same,glycan array binding signal (z-score),[19],-0.076
same,glycan array binding signal (z-score),GalNAc(b1-3)Gal,-0.076
same,glycan array binding signal (z-score),GalNAc(b1-4)GlcNAc6S,-0.082
same,glycan array binding signal (z-score),[20],-0.064
same,glycan array binding signal (z-score),Glc(a1-6)Glc(a1-6)Glc,-0.077
same,glycan array binding signal (z-score),[21],-0.076
same,glycan array binding signal (z-score),[22],-0.069
same,glycan array binding signal (z-score),[23],-0.087
same,glycan array binding signal (z-score),[24],-0.079
same,glycan array binding signal (z-score),[25],-0.085
same,glycan array binding signal (z-score),[26],-0.084
same,glycan array binding signal (z-score),GlcNAc(b1-4)GlcNAc,-0.088
same,glycan array binding signal (z-score),[27],-0.086
same,glycan array binding signal (z-score),[28],-0.084
same,glycan array binding signal (z-score),[29],-0.08
same,glycan array binding signal (z-score),[30],-0.059
same,glycan array binding signal (z-score),[31],-0.081
same,glycan array binding signal (z-score),[32],0.041
same,glycan array binding signal (z-score),[33],-0.068
same,glycan array binding signal (z-score),[34],-0.005
same,glycan array binding signal (z-score),[35],-0.087
same,glycan array binding signal (z-score),[36],-0.079
same,glycan array binding signal (z-score),Neu5Ac(a2-6)Gal,-0.082
same,glycan array binding signal (z-score),[37],-0.074
same,glycan array binding signal (z-score),[38],-0.072
same,glycan array binding signal (z-score),[39],-0.077
same,glycan array binding signal (z-score),[40],-0.074
